# Experimental data as given in the supplement of paper PMC5940239.
# Tests used:
# [1] = tested on: Madurella mycetomatis MM55; settings: 7 days
# [2] = tested on: Madurella mycetomatis MM55; experiment: IC90; higher = less potent; settings: 7 days
# [3] = tested on: Madurella mycetomatis MM55; experiment: percent growth relative to solvent control; higher = less inhibition, active = 20 or less; settings: 100 µM; 7 days
SMILES,IC50 [1] [µM],IC90 [2] [µM],percent growth [3]
CC(C)NCC(=O)Nc1cccc(C(=O)Nc2cccc(C(F)(F)F)c2)c1,62,93.7,2.17% (active)
COc1ccc(-c2cnc3ccc(N4CCCC4)nn23)cc1OC,64,92.7,0.205% (active)
c1ccc(C[C@@H]2CN(c3nccc(Oc4ccc(-n5ccnc5)cc4)n3)CCN2)cc1,58.9,91.2,-0.802% (active)
CNCCC(Oc1ccc(C(F)(F)F)cc1)c1ccccc1 (stereo not drawn),10.1,18.6,1.78% (active)
CC(Oc1ccccc1)C(=O)Nc1nc(-c2ccccn2)cs1 (stereo not drawn),10.1,18.5,1.36% (active)
CN1CCN(c2nccc3[nH]c(-c4cccc(F)c4)cc23)CC1,50.5,93,3.26% (active)
Cc1cc(NCCc2ccccc2)nc(NC(=N)Nc2ccc(Cl)cc2)n1,10.4,18.8,-1.87% (active)
CC1=Nc2ccc(Cl)cc2C(O)(c2ccc(C)cc2)N1CCN1CCCCC1 (stereo not drawn),49.3,92.3,2.85% (active)
N=C(N)Nc1ccc(-c2ccc(-c3ccc(N=C(N)N)c(Cl)c3)o2)cc1Cl,61.6,88.5,-8.11% (active)
CCCn1nnc(NC(=O)COc2ccc(C3CCCCC3)cc2)n1,65.8,94.3,2.18% (active)
CC(C)(C)n1nc(Cc2ccc(F)c(Cl)c2)c2c(N)ncnc21,62,93,1.18% (active)
N=C(N)Nc1ccc(-c2ccc(-c3ccc(NC(=N)N)cc3Cl)o2)c(Cl)c1,11.4,17.8,-6.7% (active)
Cc1ncc(-c2ccnc(Nc3ccc(S(C)(=O)=O)cc3)n2)n1C(C)C,65.9,96.9,6.23% (active)
c1ccc(Oc2ccc(-c3cc(CN4CCOCC4)[nH]n3)cc2)cc1,65.4,95.6,3.77% (active)
CCc1ccc(S(=O)(=O)Nc2cc(CN3CCN(CCC(C)C)CC3)ccc2C)cc1,59.9,91.5,-0.809% (active)
Cc1ccc2[nH]c(C3CCCNC3)c(-c3ccncc3)c2c1 (stereo not drawn),52.1,89.4,0.356% (active)
CC(C)=CCC/C(C)=C\CNCCNC1C2CC3CC(C2)CC1C3 (stereo not drawn),10.2,19.8,2.78% (active)
Cc1cc(C)n(-c2ccc(NC(=O)C3CCN(Cc4cnc(C)s4)CC3)cc2)n1,48.8,92.5,1.64% (active)
Cc1cc(C)c2cc(C(=O)NC3CCCCCCC3)[nH]c2c1,64.9,94.3,2.52% (active)
O=C(Nc1cccc(-c2ccc(NCCCN3CCCC3)nc2)c1)c1ccccc1,53.1,90.9,-1.11% (active)
COc1cc(CN2CCC3(C=Cc4ccccc43)CC2)cc2c1OCO2,28,91.5,4.12% (active)
c1ccc(Oc2ccc(-c3cc(C4CCOCC4)[nH]n3)cc2)cc1,35.6,57,4.02% (active)
O=C1COCc2ccc(Br)cc2N1Cc1ccc(C(F)(F)F)cc1,45,95.4,9.1% (active)
NCCN(C(=O)c1ccc(Cl)cc1Cl)c1ccc(OCc2ccc(Cl)cc2)cc1,10.5,17.9,4.52% (active)
COc1ccc(-c2onc(C(F)(F)F)c2-c2ccc(Cl)cc2)c(O)c1,8.8,16.8,3.39% (active)

SMILES,IC50 [1] [µM],IC90 [2] [µM],percent growth [3]
Cc1ccccc1CN1CCC(O)(c2ccc(Cl)c(C(F)(F)F)c2)CC1,35.5,56.3,1.71% (active)
O=C(COc1cccc(F)c1)Nc1nc(-c2ccccn2)cs1,8.85,16.1,0.599% (active)
CNC(=O)c1nn(C)c2c1C(C)(C)Cc1cnc(Nc3ccc(N4CCN(C)CC4)cc3)nc1-2,10.7,21.5,0.489% (active)
Cc1ccc2nc(C)c(-c3ccn(Cc4ccccc4)n3)n2c1,39.8,90.8,2.95% (active)
O=C([C@@H](c1ccc(Cl)cc1)c1cccnc1)N1CCN(c2ccc(C(F)(F)F)cc2)CC1,1.35,3.4,4.17% (active)
CC(C)(C)C1CCC(CC2=C(O)C(=O)c3ccccc3C2=O)CC1 (stereo not drawn),66.8,92.7,-0.835% (active)
N=C(N)c1ccc(-c2cc(-c3ccccc3)on2)cc1,52.1,90.2,-0.237% (active)
Cc1nnc(NCc2cccc(Cl)c2)c2ccccc12,29.1,62.8,-0.336% (active)
O=C(Nc1ccccc1)c1ccc(-c2cc3ccncc3cc2OC2CCNCC2)s1,54.3,87.4,-5% (active)
NC(CC(=O)c1ccc(Cl)cc1Cl)C(Cl)(Cl)Cl (stereo not drawn),58.1,95,5.11% (active)
COc1cncc(-c2cncc(N3CCN(c4ccncc4)CC3)n2)c1,28.2,52.1,-0.286% (active)
O=C(NCCc1ccccc1)c1cc(-c2cccnc2)cnc1NCC1CC1,–,92.4,1.69% (active)
Brc1cncc(-c2cc(NCCCn3ccnc3)nc(-c3ccccc3)n2)c1,55,90.8,-0.251% (active)
O=C(NC1CCN(c2ccnc3ccccc23)C1)c1cccc(C(F)(F)F)c1 (stereo not drawn),61.6,94.8,3.94% (active)
CNc1nnc(Sc2cnn(-c3ccccc3)c(=O)c2Cl)s1,54.9,90.8,-0.261% (active)
Cc1cc(NCC(C)C)c2n[nH]c(-c3ccccc3)c2n1,52.5,89.3,-1.5% (active)
C[C@H](c1ccc2c(c1)CCCC2)N(C)c1ncc2c(N)nc(N)nc2n1,63.7,91,-2.94% (active)
CN1CCC(c2cc(-c3ccncc3)c(-c3ccc(F)cc3)[nH]2)CC1,56.4,91.6,1.72% (active)
Cc1ccc2c(c1C)NC(=O)C21NN=C(c2ccccc2)S1 (stereo not drawn),37.9,61.2,4.4% (active)
CCOC(=O)c1c(NC(=O)c2c(F)c(F)c(F)c(F)c2F)sc(C(N)=O)c1C,60.5,92.8,1.26% (active)
CCCCOC(=O)Nc1cc2nc(C3CCCCC3)[nH]c2cc1N1CCCC1,11.6,18.4,7.67% (active)
COc1cccc(-n2nnnc2S(=O)(=O)Cc2ccccc2)c1,45.7,90,1.14% (active)
COc1ccc(-c2nnc3ccc(-c4cccc(C(C)C)c4)cn23)cc1OC,40.6,86.2,2.59% (active)
CCCc1ccc(S(=O)(=O)Nc2ccc(CN3CCN(CC4CC4)CC3)cc2)cc1,63.1,91.8,-0.983% (active)
c1cncc(NCc2ccc(-c3cc4ccncc4cc3OC3CCNCC3)s2)c1,53.9,88.5,-3.08% (active)

SMILES,IC50 [1] [µM],IC90 [2] [µM],percent growth [3]
NCC(c1cccs1)S(=O)(=O)c1ccccc1 (stereo not drawn),53.9,91.8,1.47% (active)
CC(C)(C)n1nc(-c2ccccc2)c2c(N)ncnc21,49.4,96.4,10.4% (active)
CC[P](CC)(CC)=[Au][S][C@H]1O[C@@H](COC(C)=O)[C@H](OC(C)=O)[C@@H](OC(C)=O)[C@@H]1OC(C)=O,17.1,45.8,3.51% (active)
COc1ccc(CCN2CCC(NCc3cccc(N(C)C)c3)CC2)cc1,24.5,51.7,-0.197% (active)
COc1ccc(CN2CCOc3ccc(C(C)(O)CN(C)C)cc3C2)cc1C (stereo not drawn),60.6,93.5,2.42% (active)
COc1ccc(-c2cnc3cnc(-c4cccc(OC(C)C)c4)cn23)cc1,43.6,95,6.18% (active)
CC(C)(C(=O)Nc1ccc(F)cc1)n1cc(-c2ccccc2F)cn1,56.2,96.1,6.9% (active)
COc1ccc(C2=NN(C3CCCCCC3)C(=O)C2(C)C)cc1OCCCCOc1ccc(-c2nn[nH]n2)cc1,50.9,90.9,0.849% (active)
Cc1cc(OCC(=O)NCc2ccccc2)c2cc(Br)ccc2n1,67.9,100,15.1% (active)
Cc1nn(C(=O)Nc2cccc(C(F)(F)F)c2)c(C)c1Sc1ncccn1,68.5,94,1.34% (active)
COc1cccc(-n2nnnc2S(C)(=O)=O)c1,59.9,92.6,1.2% (active)
O=C(c1ccco1)N(CCCn1ccnc1)c1nc2c(Cl)cccc2s1,59.1,94,3.24% (active)
COc1cccc(-c2cc3c(Nc4cccnc4)nccc3[nH]2)c1,51.8,92.5,2.45% (active)
C[C@@H]1[C@H](O)[C@@H](C)/C=C/C=C/C=C/C=C/C=C/C=C/C=C/[C@H](O[C@@H]2O[C@H](C)[C@@H](O)[C@H](N)[C@@H]2O)C[C@@H]2O[C@](O)(C[C@@H](O)C[C@@H](O)[C@H](O)CC[C@@H](O)C[C@@H](O)CC(=O)O[C@H]1C)C[C@H](O)[C@H]2C(=O)O,9.7,20.1,7.03% (active)
Cc1cccc(Cn2ccc(NC(=O)c3ccc4c(c3)OCO4)n2)c1,60.1,90.7,-0.936% (active)
Oc1c(I)cc(I)c2cccnc12,2.55,4.65,-2.46% (active)
CC(C)(C)c1ccc(N[C@@H]2CCCC[C@H]2NC(=O)c2ccco2)cc1,53,89.7,-1.4% (active)
COc1cc(C2=NCCN2)cc2cc(-c3ccc(C4=NCCN4)cc3)oc12,48.3,88.8,-1.77% (active)
c1ccc(-c2nc(NC3CCCCC3)cc(C3CC3)n2)nc1,10.3,18.8,2.69% (active)
c1ccc(Oc2ccc(-c3cc(N4CCOCC4)[nH]n3)cc2)cc1,56.9,95.2,5.11% (active)
FC(F)(F)c1cc(NCCc2ccccc2)nc(-c2ccccn2)n1,55.5,91.1,-0.699% (active)
CN1CCC(NCc2cccc(-c3ccc(S(=O)(=O)NCc4ccccc4)cc3)c2)CC1,40.8,92,3.47% (active)
COC(=O)C1=C(C)NC(C)=C(C(=O)OC(C)C)C1c1cccc2nonc12 (stereo not drawn),45.1,87.6,-1.92% (active)
